Screening results (PubChem BioAssay)
RPL19A TOR yeast: RPL19A-GFP expression modulators in yeast, primary screen, cell-based, S. cerevisiae, multiplex flow cytometry, MLPCN | S. cerevisiae RPL19A-GFP strain, 3 h; active compounds read low | percent response vs DMSO, % at 10 µM | 0.3% of 330,000 active | AID 2025, 2009;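 active = percent response vs DMSO below 50%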;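 also: median channel GFP fluorescence of the barcoded RPL19A-GFP strain; ratio of sample median GFP to plate DMSO average so 100% = DMSO; lower means less RPL19A-GFP as with rapamycin TOR inhibition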
CIT2-GFP yeast: modulators of CIT2-GFP expression in yeast, primary screen, S. cerevisiae, GFP fusion, multiplex flow cytometry, MLPCN library; GFP response vs DMSO, % at 10 µM; S. cerevisiae CIT2-GFP strain, 3 h; 100 means same as DMSO wells; 0.065% of 320,000 active;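 active = GFP response relative to DMSO above a set limit, near the screen mean plus 3 SD, cut at about 150% in these data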;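 also: ratio of well median GFP fluorescence to mean of DMSO wells on the plate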
VLA-4 inh: inhibition in human VLA-4 binding assay, primary screen, VLA-4 allosteric modulator project, MLPCN library, flow cytometry, VLA-4 expressing cells | inhibition, % (about 7 µM as worked out from the volumes in the protocol) | Integrin alpha-4 (Homo sapiens), P13612 | 0.2% of 330,000 active | ligand binding flow cytometry; in the data active = inhibition above about 50%
Target sequence (P13612 whole entry, looked up): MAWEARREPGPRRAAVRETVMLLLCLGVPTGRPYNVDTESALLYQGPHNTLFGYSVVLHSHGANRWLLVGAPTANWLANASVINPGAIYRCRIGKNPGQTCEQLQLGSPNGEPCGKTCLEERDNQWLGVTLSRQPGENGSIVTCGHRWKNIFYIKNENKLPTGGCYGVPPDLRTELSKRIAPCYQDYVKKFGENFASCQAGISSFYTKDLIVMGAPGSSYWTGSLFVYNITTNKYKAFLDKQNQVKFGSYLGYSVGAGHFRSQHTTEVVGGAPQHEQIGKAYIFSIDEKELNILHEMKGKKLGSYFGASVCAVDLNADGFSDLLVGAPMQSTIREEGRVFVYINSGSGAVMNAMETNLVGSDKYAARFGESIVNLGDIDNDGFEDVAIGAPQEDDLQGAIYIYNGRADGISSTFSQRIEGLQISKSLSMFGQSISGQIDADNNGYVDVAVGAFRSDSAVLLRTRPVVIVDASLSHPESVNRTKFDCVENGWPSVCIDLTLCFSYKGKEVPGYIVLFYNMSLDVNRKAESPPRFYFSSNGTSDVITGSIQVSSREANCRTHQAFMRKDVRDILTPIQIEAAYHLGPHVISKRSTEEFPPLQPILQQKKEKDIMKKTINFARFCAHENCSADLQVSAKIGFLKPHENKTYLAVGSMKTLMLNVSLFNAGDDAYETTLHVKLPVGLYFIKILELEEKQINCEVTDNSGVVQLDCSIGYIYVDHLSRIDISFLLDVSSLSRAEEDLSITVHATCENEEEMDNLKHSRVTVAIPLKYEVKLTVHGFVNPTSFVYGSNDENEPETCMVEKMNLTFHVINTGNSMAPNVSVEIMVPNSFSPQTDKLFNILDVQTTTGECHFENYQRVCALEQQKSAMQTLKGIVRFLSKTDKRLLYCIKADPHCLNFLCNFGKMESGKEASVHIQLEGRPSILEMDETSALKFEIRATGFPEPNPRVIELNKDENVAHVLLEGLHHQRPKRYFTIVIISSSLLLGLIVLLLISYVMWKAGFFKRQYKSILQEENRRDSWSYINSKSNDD
MEP2-GFP yeast: modulators of MEP2-GFP levels in yeast, primary screen, S. cerevisiae, multiplex flow cytometry, MLPCN library. S. cerevisiae MEP2-GFP strain, 3 h; 100% = DMSO control level. GFP response vs DMSO, % at 10 µM. 0.51% of 330,000 active. AID 2016, 2009;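 active = GFP response versus DMSO above a set limit, roughly screen mean plus 3 SD, cut at about 180% in these data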;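 also: median GFP fluorescence of the barcode-gated MEP2-GFP cells per well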
LAP4-GFP MLPCN: modulators of LAP4-GFP expression in yeast, primary screen, S. cerevisiae, multiplex flow cytometry, MLPCN library | 3 h; median GFP as percent of DMSO wells | GFP response vs DMSO, % at 10 µM | 0.34% of 320,000 active | AID 2023, 2009;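 active = GFP response vs DMSO above a set limit, about the screen mean plus 3 SD, cut at about 150% in these data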
AGP1-GFP MLPCN: modulators of AGP1-GFP expression in yeast TOR pathway, primary screen, cell-based, multiplex flow cytometry, S. cerevisiae, MLPCN library; 3 h; GFP as percent of DMSO wells; GFP response vs DMSO, % at 10 µM; 0.02% of 320,000 active; AID 2066, 2009;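 active = GFP response relative to DMSO above a set limit, near screen average plus 3 SD, cut at about 150% in these data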;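 also: median GFP channel fluorescence of the gated AGP1 strain per well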
LAP4 cherry2: LAP4-GFP expression modulators in yeast, confirmation, cell-based, second cherry pick, flow cytometry; shares compounds with LAP4-GFP MLPCN; S. cerevisiae LAP4-GFP strain, 3 h; GFP response vs DMSO, % at 10 µM; 20% of 590 active;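 active = GFP signal as percent of the solvent control above about 150%, meaning raised reporter expression, limit read from the data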;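 also: ratio of well median GFP fluorescence to plate DMSO mean so 100% = DMSO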
MEP2 cherry2: modulators of MEP2-GFP levels in yeast, confirmation, S. cerevisiae, flow cytometry GFP, second cherry picks. 10% of 590 active. shares compounds with LAP4-GFP MLPCN. GFP response vs DMSO, % at 10 µM. S. cerevisiae MEP2-GFP strain, 3 h;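 active = GFP signal above 150% of the solvent control wells, that is a rise of more than half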;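 also: median channel GFP fluorescence of all gated yeast cells per well; ratio of median GFP to plate DMSO average so 100% = DMSO level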
RPL19A GFP CP2: RPL19A-GFP modulators in TOR pathway yeast, confirmation, cell-based, S. cerevisiae, flow cytometry, second cherry pick; shares compounds with LAP4-GFP MLPCN; S. cerevisiae RPL19A-GFP strain, 3 h; active compounds read low; 100% means same as DMSO wells; GFP response vs DMSO, % at 10 µM; 3% of 590 active;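 active = under 65% GFP response relative to DMSO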;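 also: median GFP channel fluorescence per well over the all cells gate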
CIT2 GFP CP2: modulators of CIT2-GFP expression in yeast, confirmation, flow cytometry, second cherry pick, single plex; 8% of 590 active; shares compounds with LAP4-GFP MLPCN; S. cerevisiae CIT2-GFP strain, 3 h; DMSO control wells read 100%; GFP response vs DMSO, % at 10 µM;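 active = GFP response vs DMSO above about 150%, limit read from the data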;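 also: median green fluorescence per well over all gated yeast cells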
AGP1-GFP pick2: AGP1-GFP expression modulators, hit retest, confirmation, cell-based, flow cytometry, S. cerevisiae, cherry pick set 2 | shares compounds with LAP4-GFP MLPCN | S. cerevisiae AGP1-GFP strain, 3 h | percent response vs DMSO, % at 10 µM | 590 tested, under 10 active | AID 2643, 2010;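 active = over 150 percent of DMSO response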;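 also: median GFP channel fluorescence over all cells without mother daughter split; sample median GFP divided by mean DMSO control so 100% equals DMSO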
s288c autofluor: compound autofluorescence in yeast s288c, dose response, artefact control for yeast TOR pathway GFP screen, s288c strain; shares compounds with LAP4-GFP MLPCN; S. cerevisiae s288c, 520 nm autofluorescence, flow cytometry, 3 h; active compounds read high; zero means same as solvent-only cells; fluorescence change (kMESF span) at 33 µM; 610 tested, under 10 active;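 active = fluorescence span over the dose series, or activity score, above about 33, limit read from the data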
s288c autofl DR: autofluorescence of compounds in yeast s288c, dose response, artefact control for yeast TOR pathway GFP screen, primary hits, KU SAR, s288c parental; fluorescence change (span) at 33 µM; AID 488829, 2010; S. cerevisiae s288c parental, compound autofluorescence, flow cytometry, 3 h; shares compounds with LAP4-GFP MLPCN; 110 tested, under 10 active;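 active = fluorescence change span, or the activity score built from it, above 25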
TORC1 bypass: wild-type yeast growth inhibition sparing TORC1 bypass cells, mechanism study for yeast TOR pathway GFP screen, BY4741 wild type, TORC1 bypass strain; shares compounds with LAP4-GFP MLPCN; S. cerevisiae BY4741 spot growth rating, 48-72 h; active compounds read low; growth rating (0-3) at 30 µM; 120 tested, under 10 active; AID 504456, 2011;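 active = growth rating at most 1 for wild type yeast while the TORC1 bypass strain still grows fully, rated 3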
* = called active by the depositor; nt = no result given. A selection: hits, their analogues and other compounds. The true share with any hit is near 1.1%.

SMILES | RPL19A TOR yeast | CIT2-GFP yeast | VLA-4 inh | MEP2-GFP yeast | LAP4-GFP MLPCN | AGP1-GFP MLPCN | LAP4 cherry2 | MEP2 cherry2 | RPL19A GFP CP2 | CIT2 GFP CP2 | AGP1-GFP pick2 | s288c autofluor | others
O=C1NC(=O)N(CCc2ccc(F)cc2)C(=O)/C1=C/c1cccs1 | 88 | 73 | 23 | 100 | 172* | 86 | nt | nt | nt | nt | nt | 0
CCOC(=O)C1CCN(/C=C2/C(=O)NC(=S)N(c3ccccc3F)C2=O)CC1 | 109 | 104 | 7 | 103 | 91 | 102 | nt | nt | nt | nt | nt | nt
O=C1NC(=S)NC(=O)C1=Cc1ccc2c(c1)CCN2CCCCl | 95 | 75 | 6 | 88 | 245* | 81 | nt | nt | nt | nt | nt | 1.8
O=C(O)c1cc[c]([Hg][Cl])cc1 | 62 | 115 | -7 | 129 | 255* | 90 | 190* | 193* | 81 | 100 | 73 | 0.81
Cn1cc(C(=O)NP(=O)(N2CCOCC2)N2CCOCC2)c2ccccc21 | 106 | 105 | -4 | 106 | 94 | 103 | nt | nt | nt | nt | nt | nt
COC(=O)C1=C(c2ccccc2OCc2ccccc2)C[C@@H]2CC[C@H]1N2C(=O)NCCOc1ccccc1 | 106 | 115 | -4 | 99 | 111 | 108 | nt | nt | nt | nt | nt | nt
CCC(=NCCCN(C)C)c1c(O)n(-c2ccc(OC)cc2)c(=O)[nH]c1=O | 82 | 92 | -3 | 100 | 156* | 108 | 100 | 107 | 101 | 100 | 99 | nt
C=CCn1c(O)c(C(CC)=NC(C)c2ccccc2)c(=O)[nH]c1=O (centres undefined) | 104 | 111 | -6 | 102 | 106 | 104 | nt | nt | nt | nt | nt | nt
O=C(Cc1ccccc1F)N1CCN(CC(=O)N2CCCC2)CC1 | 110 | 114 | 0 | 124 | 133 | 119 | nt | nt | nt | nt | nt | nt
Cc1[nH]c2ccc(OC(F)(F)F)cc2c1CCNCc1cccc([N+](=O)[O-])c1 | 98 | 94 | 39 | 105 | 100 | 102 | nt | nt | nt | nt | nt | nt
C[C@@H]1C[C@@H]([C@H](O)CC2CC(=O)NC(=O)C2)C(=O)[C@@H](C)C1 | 49* | 50 | 21 | 96 | 89 | 41 | 126 | 157* | 75 | 93 | 73 | 0.7 | s288c autofl DR=0.41;TORC1 bypass=0
O=C1NC(=O)N(c2cccc(Cl)c2)C(=O)/C1=C\c1ccc(Sc2nc3ccccc3[nH]2)o1 | 98 | 106 | -8 | 98 | 83 | 100 | nt | nt | nt | nt | nt | nt
COc1ccc(N2C(=O)/C(=C/c3cccs3)C(=O)NC2=S)cc1 | 63 | 84 | 17 | 76 | 90 | 69 | 112 | 128 | 63* | 72 | 64 | -0.5
O=C1NC(=O)N(Cc2ccco2)C(=O)/C1=C/c1ccc(-c2cccc([N+](=O)[O-])c2)o1 | 100 | 77 | -3 | 84 | 169* | 73 | nt | nt | nt | nt | nt | 0.71
Cc1ccc(/C=C2\C(=O)NC(=S)N(c3ccccc3F)C2=O)s1 | 56 | 60 | 23 | 91 | 83 | 62 | 111 | 126 | 65* | 69 | 68 | -0.81
O=C1NC(=O)N(c2ccccc2)C(=O)/C1=C/c1ccc(Sc2ccccc2)o1 | 78 | 75 | 20 | 88 | 170* | 73 | nt | nt | nt | nt | nt | 0.91
Cc1ccc(S(=O)(=O)NCCC(=O)Nc2ccc(Cl)cc2C(=O)c2ccccc2)cc1 | 97 | 97 | 10 | 96 | 91 | 94 | nt | nt | nt | nt | nt | nt
O=C(O)COc1ccc(Cl)cc1Cl | 104 | 100 | -2 | 97 | 88 | 100 | nt | nt | nt | nt | nt | nt
CCC1(c2cccc(O)c2)CCCCN(C)C1 (centres undefined) | 102 | 80 | 28 | 100 | 128 | 90 | nt | nt | nt | nt | nt | nt
COc1cc(/C=C/[N+](=O)[O-])ccc1O | 88 | 77 | -17 | 86 | 245* | 80 | 191* | 131 | 93 | 132 | 120 | 0.2
CN(C)C(=O)Oc1ccc(Cl)c2cccnc12 | 89 | 96 | -10 | 94 | 101 | nt | nt | nt | nt | nt | nt | nt
COC(=O)C1=C(c2ccc(Cl)c(C(F)(F)F)c2)C[C@@H]2CC[C@H]1N2C(=O)NCCCOC(C)C | 94 | 100 | 1 | 99 | 98 | 94 | nt | nt | nt | nt | nt | nt
C=CCN1C(=O)/C(=C/c2cccs2)C(=O)NC1=S | 79 | 49 | 34 | 81 | 204* | 72 | 112 | 136 | 68 | 69 | 61 | -1.1
Cc1ccc(/C=C2\C(=O)NC(=S)N(c3ccc(F)cc3)C2=O)s1 | 81 | 66 | 22 | 96 | 237* | 81 | 199* | 120 | 92 | 115 | 98 | -0.2
